In publication PMC7862700, “An all-to-all approach to the identification of sequence-specific readers for epigenetic DNA modifications on cytosine” one finds binding signal data, which are given here for one sequence.

Common to all, as to assay: DAPPL (digital affinity profiling via proximity ligation, sequencing); 10 mM Tris-HCl pH 7.5, 50 mM NaCl, 1 mM DTT, 4% glycerol, room temperature, 30 min; GST-TFs on glutathione beads, 16-mer random dsDNA library, 0.1% formaldehyde crosslink after washing; high values mean tight binding
In one assay the target is T1, FEV (Homo sapiens, UniProt Q99581 1-238).
T1 sequence: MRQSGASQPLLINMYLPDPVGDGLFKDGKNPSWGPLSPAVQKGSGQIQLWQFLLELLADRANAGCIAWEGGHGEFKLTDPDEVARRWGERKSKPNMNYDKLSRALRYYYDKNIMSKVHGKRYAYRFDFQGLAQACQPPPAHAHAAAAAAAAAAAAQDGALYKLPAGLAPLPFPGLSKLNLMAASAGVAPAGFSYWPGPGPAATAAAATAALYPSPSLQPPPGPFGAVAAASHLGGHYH
The conditions noted are these: protein: recombinant; tags: N-terminal GST; dsDNA, one strand shown. The gist of the method:
(§1)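 Human transcription factors were made in yeast as GST fusions, captured on glutathione beads and barcoded with DNA. With a tag-only sample included, the pool was incubated with 200 nmole of a random double-stranded 16-mer DNA library in Tris/NaCl/DTT/glycerol buffer at room temperature for 30 min, then crosslinked with 0.1% formaldehyde after washing, ligated by proximity, amplified and sequenced. For binding signal, each hexamer's read frequency for a factor is divided by its frequency for the tag-only sample.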

The next assay has as its target ETV5 (Homo sapiens, UniProt P41161 1-510). The conditions noted are these: protein: recombinant; tags: N-terminal GST; dsDNA, one strand shown. Put shortly: as §1
A further assay concerns the target HSF1 (Homo sapiens, UniProt Q00613 1-529). The following applies: protein: recombinant; tags: N-terminal GST; chain copies: 3; dsDNA, one strand shown. The gist of the method:
as §1

The target of another assay is T2, SPIC (Homo sapiens, UniProt Q8N5J4 1-248).
T2 sequence: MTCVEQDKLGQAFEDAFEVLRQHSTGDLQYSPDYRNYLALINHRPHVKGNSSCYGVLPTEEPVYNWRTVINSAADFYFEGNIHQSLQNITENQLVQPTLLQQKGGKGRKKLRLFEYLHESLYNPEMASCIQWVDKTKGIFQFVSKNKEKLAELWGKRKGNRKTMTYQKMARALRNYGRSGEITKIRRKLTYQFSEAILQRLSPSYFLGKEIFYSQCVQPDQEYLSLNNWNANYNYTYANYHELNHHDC
The following applies: protein: recombinant; tags: N-terminal GST; dsDNA, one strand shown. The gist of the method:
as §1

The target in another assay is ELF4 (Homo sapiens, UniProt Q99607 1-663). The conditions noted are these: protein: recombinant; tags: N-terminal GST; dsDNA, one strand shown. The gist of the method: as §1
The target of another assay is T3, ELK4 (Homo sapiens, UniProt P28324-2 1-405).
T3 sequence: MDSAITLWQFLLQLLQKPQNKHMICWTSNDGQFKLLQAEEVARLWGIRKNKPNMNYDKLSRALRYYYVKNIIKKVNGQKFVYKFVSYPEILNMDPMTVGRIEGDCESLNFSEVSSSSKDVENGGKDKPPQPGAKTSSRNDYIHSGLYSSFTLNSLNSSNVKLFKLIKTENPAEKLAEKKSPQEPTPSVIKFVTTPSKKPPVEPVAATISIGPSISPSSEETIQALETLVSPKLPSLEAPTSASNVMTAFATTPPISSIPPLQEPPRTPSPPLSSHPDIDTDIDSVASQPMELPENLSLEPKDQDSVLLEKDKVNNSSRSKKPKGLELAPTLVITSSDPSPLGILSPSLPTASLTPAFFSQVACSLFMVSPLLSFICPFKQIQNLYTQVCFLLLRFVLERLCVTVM
The conditions noted are these: protein: recombinant; tags: N-terminal GST; dsDNA, one strand shown. Put shortly: as §1

A further assay concerns the target T4, ETV2 (Homo sapiens, UniProt O00321 1-342).
T4 sequence: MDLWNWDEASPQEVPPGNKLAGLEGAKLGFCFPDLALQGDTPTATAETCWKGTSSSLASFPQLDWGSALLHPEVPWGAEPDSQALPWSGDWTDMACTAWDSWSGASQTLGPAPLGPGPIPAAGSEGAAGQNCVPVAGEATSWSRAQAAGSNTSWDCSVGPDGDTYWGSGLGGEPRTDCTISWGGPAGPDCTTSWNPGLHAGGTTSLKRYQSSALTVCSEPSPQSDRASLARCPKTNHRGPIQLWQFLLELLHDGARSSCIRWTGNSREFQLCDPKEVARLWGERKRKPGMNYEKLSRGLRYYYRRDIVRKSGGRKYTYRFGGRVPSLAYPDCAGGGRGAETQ
The following applies: protein: recombinant; tags: N-terminal GST; dsDNA, one strand shown. Put shortly: as §1

The next assay addresses T5, ELF3 (Homo sapiens, UniProt P78545 1-371).
T5 sequence: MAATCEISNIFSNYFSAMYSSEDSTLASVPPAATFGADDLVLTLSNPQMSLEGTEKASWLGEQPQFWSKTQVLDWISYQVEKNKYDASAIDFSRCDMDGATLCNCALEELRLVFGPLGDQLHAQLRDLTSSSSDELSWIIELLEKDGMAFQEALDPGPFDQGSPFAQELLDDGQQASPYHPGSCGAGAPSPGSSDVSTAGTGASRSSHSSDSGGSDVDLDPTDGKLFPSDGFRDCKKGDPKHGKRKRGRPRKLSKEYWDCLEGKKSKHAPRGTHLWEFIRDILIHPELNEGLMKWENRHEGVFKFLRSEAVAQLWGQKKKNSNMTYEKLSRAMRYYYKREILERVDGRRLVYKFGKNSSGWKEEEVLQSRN
The following applies: protein: recombinant; tags: N-terminal GST; dsDNA, one strand shown. The gist of the method:
as §1

The next assay has as its target CRX (Homo sapiens, UniProt O43186 1-299). The conditions noted are these: protein: recombinant; tags: N-terminal GST; dsDNA, one strand shown. Put shortly: as §1
Another assay has as its target ETV1 (Homo sapiens, UniProt P50549 1-477). The conditions noted are these: protein: recombinant; tags: N-terminal GST; dsDNA, one strand shown. Put shortly: as §1
Another assay has as its target T6, ERF (Homo sapiens, UniProt P50548 1-548).
T6 sequence: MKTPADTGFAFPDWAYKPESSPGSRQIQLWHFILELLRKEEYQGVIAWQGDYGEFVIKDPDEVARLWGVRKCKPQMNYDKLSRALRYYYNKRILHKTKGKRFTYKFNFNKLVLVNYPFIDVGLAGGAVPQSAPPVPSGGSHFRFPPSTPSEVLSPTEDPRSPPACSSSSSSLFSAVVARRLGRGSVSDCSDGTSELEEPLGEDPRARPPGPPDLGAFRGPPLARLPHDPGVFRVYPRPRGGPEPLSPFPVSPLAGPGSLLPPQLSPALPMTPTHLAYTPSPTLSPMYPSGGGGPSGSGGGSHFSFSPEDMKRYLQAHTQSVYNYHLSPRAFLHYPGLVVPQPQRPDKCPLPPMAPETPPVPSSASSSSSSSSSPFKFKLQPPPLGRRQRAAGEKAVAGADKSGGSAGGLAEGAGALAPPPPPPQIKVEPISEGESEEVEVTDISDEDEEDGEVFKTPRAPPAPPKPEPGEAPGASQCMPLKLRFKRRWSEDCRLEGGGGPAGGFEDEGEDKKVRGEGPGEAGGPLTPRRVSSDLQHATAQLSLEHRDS
The following applies: protein: recombinant; tags: N-terminal GST; dsDNA, one strand shown. The gist of the method:
as §1

The target of the next assay is T7, ETV3L (Homo sapiens, UniProt Q6ZN32 1-361).
T7 sequence: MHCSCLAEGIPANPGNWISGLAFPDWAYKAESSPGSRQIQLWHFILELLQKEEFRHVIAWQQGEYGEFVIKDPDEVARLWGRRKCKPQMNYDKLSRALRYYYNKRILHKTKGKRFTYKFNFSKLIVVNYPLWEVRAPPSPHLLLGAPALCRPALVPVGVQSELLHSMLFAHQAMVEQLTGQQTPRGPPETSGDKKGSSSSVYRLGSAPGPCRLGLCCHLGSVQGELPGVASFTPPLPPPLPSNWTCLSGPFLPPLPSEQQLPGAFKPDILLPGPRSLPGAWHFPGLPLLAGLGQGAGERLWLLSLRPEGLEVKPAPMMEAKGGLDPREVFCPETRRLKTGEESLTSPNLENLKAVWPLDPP
The following applies: protein: recombinant; tags: N-terminal GST; dsDNA, one strand shown. The gist of the method: as §1

The next assay addresses T8, ETS2 (Homo sapiens, UniProt P15036 1-469).
T8 sequence: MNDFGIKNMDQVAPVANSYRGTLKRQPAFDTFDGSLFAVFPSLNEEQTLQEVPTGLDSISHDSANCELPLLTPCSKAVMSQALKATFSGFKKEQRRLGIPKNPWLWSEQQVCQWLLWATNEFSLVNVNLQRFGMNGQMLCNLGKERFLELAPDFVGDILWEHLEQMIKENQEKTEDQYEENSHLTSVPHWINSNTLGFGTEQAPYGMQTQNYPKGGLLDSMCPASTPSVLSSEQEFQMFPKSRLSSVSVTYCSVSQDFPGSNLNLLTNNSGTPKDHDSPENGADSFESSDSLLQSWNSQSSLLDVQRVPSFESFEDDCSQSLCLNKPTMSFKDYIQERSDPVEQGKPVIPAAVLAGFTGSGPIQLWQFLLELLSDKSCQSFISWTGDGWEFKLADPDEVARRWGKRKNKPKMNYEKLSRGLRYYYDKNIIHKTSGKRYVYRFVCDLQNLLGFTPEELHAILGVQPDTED
The following applies: protein: recombinant; tags: N-terminal GST; dsDNA, one strand shown. The gist of the method: as §1

In a further assay the target is T9, SPDEF (Homo sapiens, UniProt O95238 1-335).
T9 sequence: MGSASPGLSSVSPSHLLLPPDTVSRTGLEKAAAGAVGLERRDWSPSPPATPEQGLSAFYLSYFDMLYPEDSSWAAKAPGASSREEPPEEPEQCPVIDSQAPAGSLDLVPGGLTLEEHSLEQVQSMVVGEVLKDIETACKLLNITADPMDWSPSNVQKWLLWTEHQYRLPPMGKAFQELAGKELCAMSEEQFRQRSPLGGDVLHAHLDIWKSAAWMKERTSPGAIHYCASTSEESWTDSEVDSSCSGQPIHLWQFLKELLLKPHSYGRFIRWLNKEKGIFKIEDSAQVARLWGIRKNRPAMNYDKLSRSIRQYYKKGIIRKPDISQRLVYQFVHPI
The following applies: protein: recombinant; tags: N-terminal GST; dsDNA, one strand shown. The gist of the method:
as §1

A further assay deals with T10, ETV7 (Homo sapiens, UniProt Q9Y603 1-341).
T10 sequence: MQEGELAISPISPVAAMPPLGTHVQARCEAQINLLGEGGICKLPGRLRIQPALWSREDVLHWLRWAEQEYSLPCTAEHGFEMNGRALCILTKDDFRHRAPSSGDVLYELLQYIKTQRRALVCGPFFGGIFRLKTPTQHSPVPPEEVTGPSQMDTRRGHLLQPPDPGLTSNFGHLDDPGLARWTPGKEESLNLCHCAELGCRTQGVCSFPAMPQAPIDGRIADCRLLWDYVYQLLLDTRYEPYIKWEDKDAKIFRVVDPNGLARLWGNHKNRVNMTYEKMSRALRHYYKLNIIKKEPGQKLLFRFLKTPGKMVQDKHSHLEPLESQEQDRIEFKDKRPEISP
The following applies: protein: recombinant; tags: N-terminal GST; dsDNA, one strand shown. Put shortly: as §1

In the next assay the target is T11, ELF5 (Homo sapiens, UniProt Q9UKW6-2 1-255).
T11 sequence: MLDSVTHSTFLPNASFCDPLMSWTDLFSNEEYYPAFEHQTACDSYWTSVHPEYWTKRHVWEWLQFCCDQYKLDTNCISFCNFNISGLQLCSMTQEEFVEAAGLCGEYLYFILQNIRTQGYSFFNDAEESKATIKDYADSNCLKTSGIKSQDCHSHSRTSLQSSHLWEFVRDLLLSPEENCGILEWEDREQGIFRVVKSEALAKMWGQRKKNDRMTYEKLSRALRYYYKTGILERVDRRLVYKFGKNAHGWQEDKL
The conditions noted are these: protein: recombinant; tags: N-terminal GST; dsDNA, one strand shown. Put shortly:
as §1

The next assay concerns the target T12, ETV3 (Homo sapiens, UniProt P41162-2 1-143).
T12 sequence: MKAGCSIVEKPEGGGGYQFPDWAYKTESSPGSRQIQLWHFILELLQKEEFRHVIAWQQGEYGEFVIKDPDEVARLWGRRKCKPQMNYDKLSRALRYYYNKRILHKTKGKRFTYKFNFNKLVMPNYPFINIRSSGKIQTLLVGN
The following applies: protein: recombinant; tags: N-terminal GST; dsDNA, one strand shown. The gist of the method: as §1

The target of the next assay is ETV6 (Homo sapiens, UniProt P41212 1-452). The following applies: protein: recombinant; tags: N-terminal GST; dsDNA, one strand shown. The gist of the method: as §1
Chain of ETV6 (P41212 whole entry): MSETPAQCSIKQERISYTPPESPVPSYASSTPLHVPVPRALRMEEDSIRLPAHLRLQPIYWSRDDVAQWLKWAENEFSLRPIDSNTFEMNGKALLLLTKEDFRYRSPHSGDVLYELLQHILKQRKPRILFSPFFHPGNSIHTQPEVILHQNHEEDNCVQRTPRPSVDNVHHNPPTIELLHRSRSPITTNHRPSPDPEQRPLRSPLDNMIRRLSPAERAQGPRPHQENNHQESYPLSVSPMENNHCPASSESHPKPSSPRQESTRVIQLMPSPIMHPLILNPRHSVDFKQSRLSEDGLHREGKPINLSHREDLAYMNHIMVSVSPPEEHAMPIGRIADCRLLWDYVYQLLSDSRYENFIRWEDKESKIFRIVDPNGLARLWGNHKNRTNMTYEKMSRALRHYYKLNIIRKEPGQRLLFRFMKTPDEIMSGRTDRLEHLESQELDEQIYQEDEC

Chain of HSF1 (Q00613 whole entry): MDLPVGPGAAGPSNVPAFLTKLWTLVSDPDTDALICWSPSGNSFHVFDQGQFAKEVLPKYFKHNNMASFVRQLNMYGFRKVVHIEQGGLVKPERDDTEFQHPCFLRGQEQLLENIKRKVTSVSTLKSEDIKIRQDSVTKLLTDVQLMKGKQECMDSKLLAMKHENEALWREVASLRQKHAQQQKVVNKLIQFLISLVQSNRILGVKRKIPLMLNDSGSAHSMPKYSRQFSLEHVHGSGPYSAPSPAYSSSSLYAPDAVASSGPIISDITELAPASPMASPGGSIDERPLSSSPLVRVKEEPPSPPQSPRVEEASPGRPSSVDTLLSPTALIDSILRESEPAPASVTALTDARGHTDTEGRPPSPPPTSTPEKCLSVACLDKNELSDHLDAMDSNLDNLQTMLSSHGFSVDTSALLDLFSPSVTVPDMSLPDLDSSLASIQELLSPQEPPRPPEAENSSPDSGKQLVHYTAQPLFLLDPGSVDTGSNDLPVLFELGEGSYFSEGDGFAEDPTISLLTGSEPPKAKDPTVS
Chain of ETV5 (P41161 whole entry): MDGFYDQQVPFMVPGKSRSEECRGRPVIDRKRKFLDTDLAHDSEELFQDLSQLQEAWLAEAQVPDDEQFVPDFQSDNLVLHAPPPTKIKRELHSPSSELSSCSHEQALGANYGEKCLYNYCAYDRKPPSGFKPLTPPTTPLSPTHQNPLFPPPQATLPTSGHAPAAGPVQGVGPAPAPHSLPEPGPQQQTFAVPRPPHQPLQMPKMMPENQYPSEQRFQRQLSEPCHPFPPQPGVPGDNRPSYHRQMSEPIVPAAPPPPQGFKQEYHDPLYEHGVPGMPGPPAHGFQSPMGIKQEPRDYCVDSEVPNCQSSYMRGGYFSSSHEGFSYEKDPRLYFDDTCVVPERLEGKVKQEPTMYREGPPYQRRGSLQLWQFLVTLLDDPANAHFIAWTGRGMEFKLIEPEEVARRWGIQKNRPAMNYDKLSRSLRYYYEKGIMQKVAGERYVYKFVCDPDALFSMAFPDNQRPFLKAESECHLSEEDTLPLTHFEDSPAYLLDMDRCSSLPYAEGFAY
Chain of ETV1 (P50549 whole entry): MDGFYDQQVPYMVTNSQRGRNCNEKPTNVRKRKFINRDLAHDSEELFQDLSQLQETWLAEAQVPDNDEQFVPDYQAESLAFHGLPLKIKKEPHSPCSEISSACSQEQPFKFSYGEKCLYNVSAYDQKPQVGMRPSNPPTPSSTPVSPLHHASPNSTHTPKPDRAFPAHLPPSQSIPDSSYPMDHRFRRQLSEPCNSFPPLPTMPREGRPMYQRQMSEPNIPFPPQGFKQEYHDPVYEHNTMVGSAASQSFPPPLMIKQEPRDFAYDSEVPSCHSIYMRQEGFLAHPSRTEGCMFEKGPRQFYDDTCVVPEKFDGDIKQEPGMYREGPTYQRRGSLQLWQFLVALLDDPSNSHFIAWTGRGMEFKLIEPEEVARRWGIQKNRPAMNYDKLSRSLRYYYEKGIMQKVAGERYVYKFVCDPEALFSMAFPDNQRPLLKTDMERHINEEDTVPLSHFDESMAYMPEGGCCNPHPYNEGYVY
Chain of CRX (O43186 whole entry): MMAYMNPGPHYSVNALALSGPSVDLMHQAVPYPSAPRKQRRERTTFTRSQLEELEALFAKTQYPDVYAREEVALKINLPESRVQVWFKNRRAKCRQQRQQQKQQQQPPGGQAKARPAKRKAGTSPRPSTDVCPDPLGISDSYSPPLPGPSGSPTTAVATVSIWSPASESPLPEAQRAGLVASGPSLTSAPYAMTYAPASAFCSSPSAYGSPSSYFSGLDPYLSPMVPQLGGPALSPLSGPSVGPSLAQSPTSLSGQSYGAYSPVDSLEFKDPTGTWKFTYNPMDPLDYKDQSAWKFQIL
Chain of ELF4 (Q99607 whole entry): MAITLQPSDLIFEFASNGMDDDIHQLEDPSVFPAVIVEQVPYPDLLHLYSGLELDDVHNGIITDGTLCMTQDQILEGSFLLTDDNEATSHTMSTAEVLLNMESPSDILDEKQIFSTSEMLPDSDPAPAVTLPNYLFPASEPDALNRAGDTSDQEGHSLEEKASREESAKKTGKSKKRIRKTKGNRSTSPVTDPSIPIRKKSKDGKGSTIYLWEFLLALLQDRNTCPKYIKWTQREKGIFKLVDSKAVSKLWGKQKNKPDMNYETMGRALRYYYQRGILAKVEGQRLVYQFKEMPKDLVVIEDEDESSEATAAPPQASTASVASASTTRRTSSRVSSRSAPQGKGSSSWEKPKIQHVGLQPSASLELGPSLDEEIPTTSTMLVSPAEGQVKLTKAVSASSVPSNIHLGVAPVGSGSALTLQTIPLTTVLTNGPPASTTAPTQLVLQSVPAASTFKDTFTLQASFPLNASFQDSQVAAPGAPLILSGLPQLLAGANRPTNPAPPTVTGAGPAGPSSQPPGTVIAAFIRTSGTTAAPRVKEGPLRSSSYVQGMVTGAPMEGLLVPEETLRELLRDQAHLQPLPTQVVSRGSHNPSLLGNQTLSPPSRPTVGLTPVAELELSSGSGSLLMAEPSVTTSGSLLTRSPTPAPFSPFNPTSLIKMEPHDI

Consider TATCAT, for which the binding signal is 1.16 fold enrichment (6-mer frequency, TF over GST control) in the assay with FEV; 1.07 fold enrichment (6-mer frequency, TF over GST control) in the assay with ETV5; 1.16 fold enrichment (6-mer frequency, TF over GST control) with HSF1; 1.25 fold enrichment (6-mer frequency, TF over GST control) with SPIC; 1.21 fold enrichment (6-mer frequency, TF over GST control) in the assay with ELF4; 1.16 fold enrichment (6-mer frequency, TF over GST control) in the assay with ELK4. In addition, the binding signal with ETV2 was 1.24 fold enrichment (6-mer frequency, TF over GST control); with ELF3, 1.11 fold enrichment (6-mer frequency, TF over GST control); in the assay with CRX it was 1.41 fold enrichment (6-mer frequency, TF over GST control); in the assay with ETV1, 1.13 fold enrichment (6-mer frequency, TF over GST control); with ERF, 1.14 fold enrichment (6-mer frequency, TF over GST control); with ETV3L, 1.21 fold enrichment (6-mer frequency, TF over GST control). Also, the binding signal with ETS2 was 1.13 fold enrichment (6-mer frequency, TF over GST control); with SPDEF, 1.09 fold enrichment (6-mer frequency, TF over GST control); in the assay with ETV7, 1.1 fold enrichment (6-mer frequency, TF over GST control); with ELF5, 1.15 fold enrichment (6-mer frequency, TF over GST control); in the assay with ETV3 it was 1.21 fold enrichment (6-mer frequency, TF over GST control); with ETV6 it was 1.05 fold enrichment (6-mer frequency, TF over GST control).
